# In PubChem BioAssay AID2501 (Southern Research Specialized Biocontainment Screening …, 2010):
# Among all 2,200 compounds or so, about 1,200 (55%) were called active. So high a share suggests a set chosen from earlier hits. The list shows a part of the results. Unmarked numbers belong to inactive results. The limit is not given here; nearly all actives have IC50 up to about 92 µM.
# Test: counter assay for TAg ATPase ADP read-out – biochemical, ADP-Hunter, fluorescence, counter-screen (AID 2501);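 also: purified T antigen ATPase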;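 as to inhibition: 0% = enzyme with vehicle and 100% = reference inhibitor wells; higher means more inhibition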
# Details: series mostly up to 100 µM
SMILES,IC50,inhibition
O=C(COc1cccnc1[N+](=O)[O-])c1ccc(Cl)s1,39.2 µM (active),–
Cc1ccc(NC(=O)CN2C(=O)N/C(=C/c3cc(C)n(-c4ccc(C(=O)O)cc4)c3C)C2=O)cc1,inactive,–
O=C1CCC(CCC(=O)N2CCCC(C(=O)c3cccc(C(F)(F)F)c3)C2)=NN1 (stereo unspecified),inactive,–
CCOc1ccc(NC(=O)c2nnn(CC(=O)Nc3ccccc3OC)c2N)cc1,inactive,–
O=C(OCn1nnc2ccccc2c1=O)c1ccc(O)cc1,inactive,–
COc1ccc(N2C3=C(CC4=C2CCCC4=O)C(=O)CCC3)cc1,inactive,–
CCCCC/C=C\C/C=C\C/C=C\C/C=C\CCCC(=O)O,inactive,–
COc1cccc(C(=O)N(Cc2cc3cc(C)ccc3[nH]c2=O)C(C)C)c1,inactive,–
c1csc(CN2CCOCC2)c1,inactive,–
COc1cc(/C=N/NC(=O)c2cnccn2)ccc1O,3.09 µM (active),–
COc1cc(C=C(C(C)=O)C(C)=O)ccc1O,3.76 µM (active),–
COc1ccc(N2CSC3=C(C#N)C(c4ccc(OC)c(OC)c4)CC(=O)N3C2)c(OC)c1 (stereo unspecified),24.8 µM (active),–
O=C(Cn1sc2ccccc2c1=O)NC12CC3CC(CC(C3)C1)C2,inactive,–
Cc1cc(/C=N/Nc2ccc([N+](=O)[O-])cn2)c(C)n1-c1ccc(C(=O)O)cc1,inactive,–
O=C(O)CSCC(=O)Nc1ccc(-c2nc3ccccc3s2)cc1,inactive,–
COc1ccc(-n2c(=O)c3c4c(sc3n3c(=S)[nH]nc23)COC(C(C)C)C4)cc1 (stereo unspecified),16.3 µM (active),–
O=[N+]([O-])c1cc(CN2CCCC2)c2cccnc2c1O,inactive,–
COc1ccccc1CNC(=O)COC(=O)c1c(C)nn(-c2ccccc2)c1Cl,inactive,–
Cn1c(CCC(=O)Nc2cc(S(C)(=O)=O)ccc2Cl)nc2cc(S(=O)(=O)N3CCOCC3)ccc21,inactive,–
COc1cc(/C=N/n2c(-c3n[nH]c4c3CCC4)n[nH]c2=S)ccc1O,5.13 µM (active),–
CN1CCc2cccc3c2[C@H]1Cc1ccc(O)c(O)c1-3,inactive,–
CC1(C)OC(=O)C(=NNc2ccc(O)cc2)C(=O)O1,3.09 µM (active),–

SMILES,IC50,inhibition
CC1OC(OCC2OC(Oc3c(-c4ccc(O)cc4)oc4cc(O)cc(O)c4c3=O)C(O)C(O)C2O)C(O)C(O)C1O (stereo unspecified),30.9 µM (active),–
O=C(Nc1ccc2c(c1)C(=O)OC2)c1ccc(C(F)(F)F)cc1,inactive,–
Cc1ccc(NC(=O)CCSc2nnc(Cc3ccccc3)o2)cc1,inactive,–
Cn1c2ccccc2c2nnc(SCC(=O)Nc3cccc(C(=O)O)c3)nc21,inactive,–
O=C(CCSc1ccc(Cl)cc1)N1CCN(c2ccc(O)cc2)CC1,7.46 µM (active),–
COc1ccc(NC(=O)N2CCCC(C(=O)Nc3cccc(C)c3C)C2)cc1 (stereo unspecified),inactive,–
CC(C)N=C(NC#N)SCc1ccc(Br)cc1,inactive,–
Cc1cc2c(N)cccc2nn1,inactive,–
O=C1NN(c2ccccc2)C(=O)/C1=C\c1coc2ccc(O)cc2c1=O,10.7 µM (active),–
C/C(Cl)=C\Cn1c(N2CCCC2)nc2c1c(=O)[nH]c(=O)n2C,inactive,–
N#C/C(=C\c1ccc(N2CCOCC2)o1)C(=O)Nc1ccc(O)cc1,1.66 µM (active),–
FC(F)(F)C1CCCN(c2nsc3ccccc23)C1 (stereo unspecified),inactive,–
O=C(C1CC1)N1CCN(c2ccc(O)cc2)CC1,3.4 µM (active),–
COc1cc(/C=N\NC(=O)CNC(=O)c2cccc([N+](=O)[O-])c2)ccc1O,2.18 µM (active),–
COc1ccc(N=Cc2c[nH][nH]c2=O)cc1,9.97 µM (active),–
O=C(CCC(=O)N1CCN(c2ccc(O)cc2)CC1)c1cccs1,2.87 µM (active),–
O=C(O)CC(CCc1ccccc1)OC1OC(CO)C(O)C(O)C1O (stereo unspecified),inactive,–
COc1cccc(N2CC(=O)Nc3c(oc4nc(-c5ccccc5)cc(C)c34)C2=O)c1,inactive,–
COc1ccc(/C=C2\C(=O)ON=C2c2ccccc2)cc1,inactive,–
Oc1ccc(N=Cc2cc(Br)c(N3CCOCC3)o2)cc1,8.18 µM (active),–
O=C1NC(=O)/C(=C/c2ccc(O)cc2)S1,5.07 µM (active),–
O=C1NC(=S)S/C1=C/c1ccc(N2CCOCC2)o1,18.9 µM (active),–

SMILES,IC50,inhibition
CCOc1cc(/C=C2\C(=O)ON=C2c2ccccc2)cc(Br)c1O,–,7.3% [at 50 µM]
OCCNc1nc(Nc2ccc(O)cc2)nc2ccccc12,2.57 µM (active),–
Nc1ccc(-c2sc(N)nc2-c2ccccc2)cc1,8.36 µM (active),–
C#CCOCCOCCOCCNc1nc(N2CCN(C(=O)CCCCCCCCCCNC(=O)[C@H]([C@@H](C)CC)n3cc(CCCCCN)nn3)CC2)nc(N2CCN(C(=O)CCCCCCCCCCNC(=O)[C@@H]([C@H](C)CC)n3cc(CCCCCN)nn3)CC2)n1,inactive,–
C=CCn1c(SCC(=O)NCC2CCCO2)nc2scc(-c3ccco3)c2c1=O (stereo unspecified),inactive,–
COc1c(O)ccc2c1CN1CCc3cc4c(cc3C1C2)OCO4 (stereo unspecified),inactive,–
Cc1nn(C(C)C(=O)O)c2ccccc12 (stereo unspecified),inactive,–
COc1ccc(NCC(O)Cn2cnc3c2c(=O)n(C)c(=O)n3C)cc1 (stereo unspecified),6.13 µM (active),–
Cc1cc(C)c(S(=O)(=O)/N=C2/C=C(SCC(=O)O)C(=O)c3ccccc32)cc1C,inactive,–
CN1C(=O)NC(c2ccc(O)cc2)C2=C1CN(c1ccc(O)cc1)C2=O (stereo unspecified),4.84 µM (active),–
O=C(CN1CCN(c2ccc(O)cc2)CC1)Nc1cc(S(=O)(=O)N2CCOCC2)ccc1Cl,6.43 µM (active),–
O=C1NC(=NCc2ccccc2)S/C1=C/c1ccc(O)cc1,8.9 µM (active),–
COc1ccc(N=c2scc(C)n2CCCN2CCCC2=O)cc1,6.36 µM (active),–
O=C(CCn1cnc2ccccc21)N/N=C/c1ccc(O)cc1,7.9 µM (active),–
COc1cc(CNc2ccc3c(c2)CCC3)cc(OC)c1O,11.4 µM (active),–
OC[C@H]1O[C@@H](Oc2cc(O)cc(/C=C/c3ccc(O)cc3)c2)[C@H](O)[C@@H](O)[C@@H]1O,7.7 µM (active),–
O=S(=O)(O)c1cc(O)c2c(O)c(N=Nc3cc(Cl)ccc3O)c(S(=O)(=O)O)cc2c1,81.2 µM (active),–
Oc1ccc(-c2csc(Nc3ncccn3)n2)cc1O,10.2 µM (active),–
COC(=O)C1=C(O)/C(=C\c2ccc(CNS(=O)(=O)c3ccccc3)o2)N=C1C,inactive,–
O=C(NCc1ccco1)Nc1cccs1,inactive,–
O=c1[nH]c(=O)c2nnc(N/N=C\c3ccc(O)cc3)nc2[nH]1,7.96 µM (active),–
O=c1c2c(-c3ccco3)csc2nc(SCc2cn3cccnc3n2)n1-c1ccccc1,inactive,–

SMILES,IC50,inhibition
CCOC(=O)C1=C(N)n2c(s/c(=C\c3ccco3)c2=O)=C(C(=O)OCC)C1c1ccco1 (stereo unspecified),inactive,–
Cc1cc(=O)[nH]c(N/N=C/c2c[nH]c3ccccc23)n1,5.41 µM (active),–
CN(C)c1ccc(NC(=O)c2cccc(N3C(=O)CCC3=O)c2)cc1,6.4 µM (active),–
COc1ccc(NS(=O)(=O)c2ccc3c(c2)[C@H]2C=CC[C@H]2[C@@H](c2ccc(C(=O)O)cc2)N3)cc1,inactive,–
O=C(NCC1CCCO1)c1ccc2c(c1)N(Cc1ccc(F)cc1)CCS2 (stereo unspecified),inactive,–
COC(=O)C1=C(C)N(Cc2ccccc2)C(=NCCCCO)N[C@H]1c1ccccc1,inactive,–
CN(C)c1ccc(N=c2sc3ccccc3n2C)cc1,7.65 µM (active),–
COc1ccc(N2CCC(CNC(=O)Nc3ccccc3)C2)cc1 (stereo unspecified),8.01 µM (active),–
O=C(O)CSc1cc(NS(=O)(=O)c2ccc(Cl)cc2)c2ccccc2c1O,inactive,–
Cc1ccc2c(c1)C1C=CCC1C(C(=O)O)N2 (stereo unspecified),inactive,–
CC(/C=C1\SC(=S)N(CCCC(=O)Nc2ccc(C(=O)O)c(O)c2)C1=O)=C\c1ccccc1,inactive,–
COc1ccc(N2CSC3=C(C#N)C(c4cccs4)CC(=O)N3C2)cc1 (stereo unspecified),7.88 µM (active),–
Cc1ccc(/C=C2/SC(=O)NC2=S)o1,4.25 µM (active),–
Nc1ccc(OC(=O)Nc2ccc(O)cc2)cc1,3.47 µM (active),–
COCCCN(Cc1ccco1)C(=O)Cn1ncc2c(=O)oc3ccc(C)cc3c21,inactive,–
O=C(N/N=C/c1ccc(O)c(O)c1)c1cc(-c2ccccc2)nc2ccccc12,36 µM (active),–
CSc1ncc(CN2CCCC(C(=O)Nc3ccc(-c4ccco4)cc3)C2)cn1 (stereo unspecified),inactive,–
COc1cccc(-n2c(=O)c3ccccc3n3c(=S)[nH]nc23)c1,16.1 µM (active),–
Cn1ncc2nnn(-c3ccccc3)c(=O)c21,inactive,–
Cc1ccc(-c2nc(CN(Cc3cnn(C)c3)C(C)C)c(C)o2)o1,inactive,–
O=C(O)c1ccccc1C(=O)NC1=NN(c2ccccc2)CC1,12.1 µM (active),–
Cc1ccc2nc(-c3ccccn3)c(NC3CCCC3)n2c1,10.1 µM (active),–

SMILES,IC50,inhibition
CCNC(=O)COC(=O)/C=C/c1cccc(F)c1,inactive,–
Cc1ccc2oc(=O)c(/C=C(\O)CC(C)C)nc2c1,4.38 µM (active),–
COc1cc(/C=C2\SC(=S)N(C(Cc3ccccc3)C(=O)O)C2=O)ccc1O (stereo unspecified),6.37 µM (active),–
CCOc1cc(NC2CS(=O)(=O)CC2O)c(OCC)cc1NC(=O)c1ccccc1 (stereo unspecified),4.18 µM (active),–
Cc1ccc(NC(=O)CSc2nc3ccccc3c(=O)n2CCCC(=O)NCCCN2CCOCC2)cc1C,inactive,–
COc1cc(C#CC#CCN2CCCCC2)ccc1O,5.76 µM (active),–
CCc1c(C)nc2ncnn2c1N1CCCC(C(=O)Nc2cc(F)ccc2C)C1 (stereo unspecified),inactive,–
Cc1ccc(C(=O)Oc2oc(-c3ccccc3)nc2C=Nc2ccc(N(C)C)cc2)cc1,inactive,–
CC(C)C(=O)c1ccc(O)c(O)c1,1.71 µM (active),–
CCN(CC)c1ccc(/C=N/N2CCOCC2)cc1,4.08 µM (active),–
O=C(O)c1ccc(Nc2cc(Cl)c3nonc3c2[N+](=O)[O-])cc1,inactive,–
C=CCc1cccc2cc(C(=O)Nc3ccc(S(=O)(=O)Nc4nnc(CC)s4)cc3)c(=O)oc12,inactive,–
CN(C)c1ccc(Nc2nc(-c3cccnc3)cs2)cc1,5.96 µM (active),–
CCNc1nc(NCC)nc(N/N=C/c2ccc(O)c(OC)c2)n1,5.21 µM (active),–
COC(=O)c1ccccc1-n1c(C)nc(=O)c(-c2ccccc2)c1C,inactive,–
COc1cc(/C=N/N=C2/C(=O)Nc3ccccc32)ccc1O,4.52 µM (active),–
C[C@@H](NC(=O)/C(C#N)=C/c1ccc(O)c(O)c1)c1ccccc1,4.73 µM (active),–
CCOc1ccc(/C=N/NC(=O)CSc2ccccn2)cc1O,2.66 µM (active),–
